Reference: PubChem BioAssay (Tox21)
Records with an inconclusive call do not appear. A call without a number means that no potency is given here. Values without a mark were called inactive. The source made the active and inactive calls. Unless noted, the call rests on the fitted dose curve; in most records, active means well fitted curve in the direction sought with a large enough effect in the repeat runs; inconclusive means weak or mixed curves; inactive means no such curve, though single readings can be large; an effect the other way counts as inactive or inconclusive.

Tests used:
[1] = qHTS assay to identify small molecule agonists of the RXR signaling pathway - cell viability counter screen (AID 1159529); further: series mostly up to about 77 µM; nearly all actives have a fitted effect of over 50% in size
Outline: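 Luminescence from CellTiter-Glo (30 min, RT) measured viability in the same wells as the beta-lactamase reporter readout. Cells: GeneBLAzer RXR-alpha HEK 293T, 2% charcoal-stripped FBS. Compound exposure 16 hr, 37 C.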

[2] = qHTS assay to identify small molecule antagonists of the retinoid acid receptor (RAR) signaling pathway - cell viability counter screen (AID 1159551); further: nearly all actives have a fitted effect of over 35% in size
Outline: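 Cytotoxicity counter screen in C3RL4 cells: 6 h compound exposure with 1 uM retinol (final), viability from cellular ATP by luminescence.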

[3] = qHTS assay to identify small molecule antagonists of the retinoic acid receptor (RAR) signaling pathway (AID 1159552; further: nearly all actives have a fitted effect of over 50% in size)
Outline: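 Luminescence from a RARE luciferase reporter in C3RL4 cells served as read-out. Cells received compounds together with 1 uM final retinol and incubated 6 hr at 37 C before detection reagent was added for 30 min at room temperature.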

[4] = qHTS assay to identify small molecule antagonists of the estrogen related receptor (ERR) signaling pathway from Tox21 library - cell viability counter screen (AID 1224834); further: nearly all actives have a fitted effect of over 30% in size
Outline: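 Cytotoxicity of test substances is gauged in the same ERR cells used for the antagonist screen, after 17.5 h of compound treatment at 37 C, by CellTiter-Fluor fluorescence measured after 30 min.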

[5] = target: Luciferin 4-monooxygenase (Photinus pyralis) (UniProt P08659); experiment: qHTS assay to identify small molecule inhibitors of firefly luciferase (AID 1224835); further: nearly all actives have a fitted effect of over 25% in size; further: potency means the concentration at half of the fitted maximal effect
Chain of Luciferin 4-monooxygenase (Photinus pyralis) (P08659 whole entry, looked up): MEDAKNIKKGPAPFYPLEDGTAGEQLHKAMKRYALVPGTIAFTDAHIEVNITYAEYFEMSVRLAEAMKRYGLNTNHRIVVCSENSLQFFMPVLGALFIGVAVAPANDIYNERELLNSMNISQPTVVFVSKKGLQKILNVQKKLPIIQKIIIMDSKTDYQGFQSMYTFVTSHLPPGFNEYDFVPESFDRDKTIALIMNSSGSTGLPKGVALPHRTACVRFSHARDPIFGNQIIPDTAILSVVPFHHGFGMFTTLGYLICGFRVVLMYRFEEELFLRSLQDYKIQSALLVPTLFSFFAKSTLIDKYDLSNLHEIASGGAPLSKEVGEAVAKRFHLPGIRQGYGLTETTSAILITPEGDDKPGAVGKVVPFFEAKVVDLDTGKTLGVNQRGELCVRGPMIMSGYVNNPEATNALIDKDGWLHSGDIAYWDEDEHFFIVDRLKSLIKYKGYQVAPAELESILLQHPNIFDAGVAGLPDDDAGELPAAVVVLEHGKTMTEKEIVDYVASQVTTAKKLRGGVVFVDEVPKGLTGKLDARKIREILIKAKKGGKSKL
Outline: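 Quantitative HTS format; KM concentrations of both substrates. Purified P. pyralis FLuc activity quantified from luminescence images.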

[6] = qHTS assay to identify small molecule agonists of the constitutive androstane receptor (CAR) signaling pathway - cell viability counter screen (AID 1224836); further: series mostly up to about 92 µM; nearly all actives have a fitted effect of over 45% in size
Outline: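 Viability read-out: CellTiter-Fluor fluorescence after 23 h compound exposure at 37 C/5% CO2 in double-stable HepG2-CYP2B6-hCAR cells, with PK11195 present at 0.75 uM final; compounds tested in 15-point titration.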

[7] = qHTS assay to identify small molecule antagonists of the constitutive androstane receptor (CAR) signaling pathway - cell viability counter screen (AID 1224837); further: series mostly up to about 92 µM; nearly all actives have a fitted effect of over 45% in size
Outline: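 Multiplexed cytotoxicity read-out for the CAR antagonist screen: double-stable HepG2-CYP2B6-hCAR cells co-treated with 50 nM CITCO (final) and compound over 15 concentrations, incubated 23 hr, then assessed by CellTiter-Fluor fluorescence.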

[8] = target: Nuclear receptor subfamily 1 group I member 3 (Homo sapiens) (UniProt Q14994); experiment: qHTS assay to identify small molecule antagonists of the constitutive androstane receptor (CAR) signaling pathway (AID 1224838); further: nearly all actives have a fitted effect of over 40% in size
Chain of Nuclear receptor subfamily 1 group I member 3 (Homo sapiens) (Q14994 whole entry, looked up): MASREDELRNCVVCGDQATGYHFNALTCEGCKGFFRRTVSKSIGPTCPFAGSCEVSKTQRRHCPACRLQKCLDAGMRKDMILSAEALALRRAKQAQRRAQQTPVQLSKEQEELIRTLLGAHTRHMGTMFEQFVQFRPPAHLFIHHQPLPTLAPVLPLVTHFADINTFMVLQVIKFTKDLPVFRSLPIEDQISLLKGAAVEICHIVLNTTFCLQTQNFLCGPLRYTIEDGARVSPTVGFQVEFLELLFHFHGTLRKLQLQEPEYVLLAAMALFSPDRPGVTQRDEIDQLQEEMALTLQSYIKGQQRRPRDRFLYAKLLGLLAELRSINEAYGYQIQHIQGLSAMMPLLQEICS
Outline: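 Compounds were titrated across 15 concentrations onto HepG2 cells double-stably expressing hCAR and a CYP2B6-2.2kb reporter, together with 50 nM CITCO (final). After 24 h at 37 C, luciferase activity was measured by luminescence.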

[9] = qHTS assay to identify small molecule antagonists of the estrogen related receptor signaling pathway with the pleiotropic PPARgamma coactivator (PGC) from Tox21 10K library - cell viability counter screen (AID 1224840; active means well fitted cell-killing curve with a large enough effect in the repeat runs, not every such curve was filed as active; further: nearly all actives have a fitted effect of over 40% in size)
Outline: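 Step one, plate 2,000 PGC/ERR cells per well; step two, incubate 6 h at 37 C/5% CO2; step three, pin-transfer compounds; step four, incubate 17.5 h; step five, add CellTiter-Fluor and read fluorescence after 30 min.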

[10] = qHTS assay to identify small molecule antagonists of the estrogen related receptor signaling pathway with the pleiotropic PPARgamma coactivator (PGC) from Tox21 10K library (AID 1224841; call rule not given here; further: series mostly up to about 92 µM; actives are mostly falling curves and most rising ones were filed inactive; nearly all actives have a fitted effect of over 50% in size)
Outline: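 Antagonism in this quantitative HTS is taken from loss of luciferase signal in PGC/ERR cells. Cells (2,000/well) are treated with compounds in DMSO after a 6 h settling period and read by One-Glo luminescence after 18 h.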

[11] = qHTS assay to identify small molecule agonists of the estrogen related receptor signaling pathway with the pleiotropic PPARgamma coactivator (PGC) from Tox21 10K library (AID 1224842); further: nearly all actives have a fitted effect of over 15% in size; further: potency means the concentration at half of the fitted maximal effect
Outline: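 PGC/ERR reporter cells (NTP line) were seeded 2,000 per well, rested 6 h at 37 C/5% CO2, then pin-dosed with compounds in DMSO for 18 h at 37 C; luciferase read by One-Glo luminescence after 30 min at room temperature.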

[12] = target: Nuclear receptor subfamily 1 group I member 3 (Homo sapiens) (UniProt Q14994); experiment: qHTS assay to identify small molecule agonists of the constitutive androstane receptor (CAR) signaling pathway (AID 1224839); further: nearly all actives have a fitted effect of over 15% in size; further: potency means the concentration at half of the fitted maximal effect
Outline: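 Luminescence read-out (ONE-Glo, 30 min, room temperature) from double-stable HepG2-CYP2B6-hCAR cells exposed 24 h to 15-point compound series in presence of 0.75 uM PK11195 final.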

[13] = qHTS assay to identify small molecule agonists of the retinoic acid receptor (RAR) signaling pathway (AID 1159553)
Outline: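 Agonist activity was scored in C3RL4 cells bearing a retinoic acid response element luciferase construct. Cells were treated with compounds for 6 hr at 37 C, and luciferase signal was measured as luminescence.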

[14] = qHTS assay to identify small molecule antagonists of the estrogen related receptor (ERR) signaling pathway - cell viability counter screen (AID 1224818);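 further: series mostly up to about 46 µM; viability measured after 17.5 h of compound exposure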
Outline: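 Cells carrying the ERR pathway reporter were seeded and incubated for 6 hours before compound addition. After a 17.5-hour exposure at 37 C, live-cell protease activity was measured by CellTiter-Fluor fluorescence following 30 minutes of incubation.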

[15] = qHTS assay to identify small molecule antagonists of the estrogen related receptor signaling pathway with the pleiotropic PPARgamma coactivator (PGC) cell viability counter screen (AID 1224822;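 further: series mostly up to about 46 µM; viability read after 17.5 h compound exposure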)
Outline: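 Seed PGC/ERR cells (2,000/well); incubate 6 h at 37 C/5% CO2; pin-transfer compounds in DMSO; incubate 17.5 h at 37 C; add CellTiter-Fluor; after 30 min read fluorescence.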

OCCOc1cccc(OCCO)c1
Potency [1]: inactive
outcome [2]: inactive
outcome [3]: inactive
Potency [4]: inactive
Potency [5]: inactive
Potency [6]: inactive
Potency [7]: inactive
Potency [8]: inactive
Potency [9]: inactive
Potency [10]: inactive
Potency [11]: inactive

CCCCOC(=O)CC#N
Potency [1]: inactive
outcome [2]: inactive
outcome [3]: inactive
Potency [4]: inactive
Potency [5]: inactive
Potency [6]: inactive
Potency [7]: inactive
Potency [8]: inactive
Potency [12]: inactive
Potency [9]: inactive

NC(=O)c1ccccc1
Potency [1]: inactive
outcome [2]: inactive
Potency [13]: inactive
outcome [14]: inactive
outcome [15]: inactive
Potency [4]: inactive
Potency [5]: inactive
Potency [6]: inactive
Potency [7]: inactive
Potency [8]: inactive
Potency [12]: inactive

O=C(O)c1c2ccccc2cc2ccccc12
Potency [1]: inactive
outcome [2]: inactive
Potency [4]: inactive
Potency [5]: inactive
Potency [6]: inactive

CCCCOc1ccc(N)cc1
Potency [1]: inactive
outcome [2]: inactive
outcome [3]: inactive
Potency [4]: inactive
Potency [6]: inactive
Potency [7]: inactive
Potency [8]: inactive
Potency [9]: inactive
Potency [10]: inactive

Nc1ccc(-c2ccc(F)cc2)cc1
Potency [1]: inactive
outcome [2]: inactive
outcome [3]: inactive
Potency [4]: inactive
Potency [5]: 31.7 µM (active)
Potency [6]: inactive
Potency [7]: inactive
Potency [8]: inactive
Potency [12]: 27.3 µM (active)
Potency [9]: inactive
Potency [10]: inactive
Potency [11]: 5.45 µM (active)

O=C(O)c1cc(C(=O)O)c(C(=O)O)cc1C(=O)O
Potency [1]: inactive
outcome [2]: inactive
outcome [3]: inactive
Potency [4]: inactive
Potency [5]: inactive
Potency [6]: inactive
Potency [7]: inactive
Potency [8]: inactive
Potency [12]: inactive
Potency [9]: inactive
Potency [10]: inactive
Potency [11]: inactive

OCCCO
Potency [1]: inactive
outcome [2]: inactive
outcome [3]: inactive
Potency [4]: inactive
Potency [5]: inactive
Potency [6]: inactive
Potency [7]: inactive
Potency [9]: inactive

O=C1c2ccccc2C(=O)c2c1ccc(O)c2O
Potency [1]: inactive
outcome [2]: inactive
outcome [3]: inactive
Potency [13]: inactive
Potency [5]: 34.7 µM (active)
Potency [6]: inactive
Potency [8]: inactive
Potency [12]: inactive
Potency [9]: inactive

CCCCCCCCNC
Potency [1]: inactive
outcome [2]: inactive
Potency [4]: inactive
Potency [5]: inactive
Potency [6]: inactive
Potency [7]: inactive
Potency [8]: inactive
Potency [12]: inactive
Potency [9]: inactive

CC[C@H](NC(C)C)[C@H](O)c1ccc(O)c2[nH]c(=O)ccc12
Potency [1]: inactive
outcome [2]: inactive
outcome [3]: inactive
Potency [4]: inactive
Potency [5]: inactive
Potency [6]: inactive
Potency [7]: inactive
Potency [8]: inactive
Potency [12]: inactive
Potency [9]: inactive
Potency [10]: inactive
Potency [11]: inactive

CC1(C)CC(=O)CC(C)(C)N1
Potency [1]: inactive
outcome [2]: inactive
Potency [4]: inactive
Potency [5]: inactive
Potency [6]: inactive
Potency [7]: inactive
